About 83,000 compounds went through this panel and 20% of them were active in at least one assay; those are over-represented in the sample as a whole.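 The endpoint reported here, percent growth, reads 100 for growth as untreated, 0 for no net growth and -100 for all cells dead.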 Active and inactive are the calls of the source. Rule for the calls: active = growth percent below 10; inactive = the rest.

The subject of this assay is HL-60(TB) leukemia. Kind of assay: NCI-60 one-dose screen, 48 h (100 = growth as untreated, 0 = no growth, -100 = all killed). The conditions noted are these: 10 µM unless noted.
Take `O=[N+]([O-])c1cc(Cl)cc(Cl)c1O`: the growth was 99.5% (inactive).

On to `CNCCCNc1nc2ccccc2c2c(=O)c3cc(Cl)ccc3sc12`, for which the growth was -55.2% (active).

For the molecule `O=C(Nc1cccc(Cl)c1)c1cc(N=Nc2ccc([N+](=O)[O-])cc2Cl)ccc1O`, the growth was 38.2% (inactive).

Take `CC1CN(C(C)C)C(=S)N(c2ccccc2)C1=O` (stereo not given): the growth is 113% (inactive).

In the case of `CC1(C)CCC(C)(C)NC(=S)N1`, the growth is 89.3% (inactive).

As for `CC[C@H](Nc1ncnc(N)c1C(N)=O)c1nc2cccc(NCc3ccc(C(=O)NO)cc3)c2c(=O)n1-c1ccccc1`, the growth is 126% (inactive).

For `O=c1[nH]c2ccc(Br)cc2c2c1C(c1ccc(Cl)cc1)c1c(ncn3nc(-c4ccco4)nc13)O2` (stereo not given), the growth is 72.7% (inactive).

Turning to `CC[N+](C)(C)N`, the growth is 103% (inactive).

With `COc1ccc(-c2nc3c(c(=O)n2C(C)=O)C(c2ccc(Cl)cc2)c2sc4c(Cl)cccc4c2O3)cc1` (stereo not given), the growth was -14% (active).

`CC(C)(C)[Si](C)(C)OC1[C@@H](CNC(=O)NC(=O)NC(N)=O)O[C@@H](n2cnc3c(NC(=O)Nc4ccccc4)ncnc32)[C@H]1O[Si](C)(C)C(C)(C)C` (stereo not given in full): the growth is 86.3% (inactive).

With `CCCCCCCCNC(=O)[C@@H](N)CSCOC(C)=O`, the growth is 83.6% (inactive).

On to `CN1CCN(C(=O)c2ccc(NC(=O)c3cc4c(nn3)NCCN4Cc3cc(Cl)ccc3Cl)cc2)CC1`, for which the growth was 43% (inactive).

Consider `C=C(C)[C@@H]1CC[C@]2(C)[C@H](CC=C3[C@@H]4CC(C)(C)CC[C@]4(C(N)=O)CC[C@]32C)[C@@]1(C)CCC#N`, for which the growth was 16% (inactive).

For `CCOC(=O)CCC(NC(=O)c1ccc(N)cc1)C(=O)OCC` (stereo not given), the growth was 102% (inactive).

Consider `CCCCNC(=O)Oc1ccc(/C(=C(\C)c2ccccc2)c2ccc(OCCN3CCCCC3)cc2)cc1`, for which the growth is 49.4% (inactive).

For `Oc1cccc(CNC2CCCCC2)c1`, the growth was 107% (inactive).

In the case of `C[C@]12CC[C@@H]3c4ccc(O)cc4CC[C@H]3[C@@H]1C[C@H](O)C2`, the growth was 52% (inactive).

`CSc1nnc(-c2cc3c([nH]c4ccccc43)c(-c3cccc(O)c3)n2)n1-c1ccc(C)cc1`: the growth was -16.1% (active).

`COc1cccc(N2CCN(CC(=O)N3CCN(c4nnc(-c5ccc(Cl)cc5)c(-c5ccc(Cl)cc5)n4)CC3)CC2)c1`: the growth is 20.6% (inactive).

Turning to `O=c1[nH]nc(-c2ccccc2)c2sc(NC(=S)Nc3ccc(Cl)cc3)nc12`, the growth was 72.6% (inactive).

`Cc1ccc(N=c2nc3sc4c(C)ccc(C)c4n3c(N)c2C#N)cc1`: the growth was 108% (inactive).

`Oc1ccc2c(=S)cc(-c3ccc(Br)cc3)oc2c1O`: the growth was -22% (active).

Take `N#Cc1nc(-c2ccc(F)cc2)oc1S(=O)(=O)N1CCCCC1`: the growth was 32.4% (inactive).

For the molecule `CS(=O)c1cccc(-c2ccc3nc(N)n(-c4ccc(C(F)(F)F)cc4)c(=O)c3c2)c1` (stereo not given), the growth is 100% (inactive).

Consider `CCOC(=O)c1cc(C(=O)c2cc(OC)cc(OC)c2)n2nc(C)ccc12`, for which the growth was -16.5% (active).

The record behind these values is PubChem BioAssay (NCI).
